“And” between values parts separate entries of the source, which are not always exact repeats. Equal entries are not always repeated. Records with an inconclusive call do not appear. The source made the active and inactive calls. The call rests on the fitted dose curve; in most records, active means well fitted inhibition curve with a large enough effect; inconclusive means small, poorly fitted or top-dose-only effect; inactive means flat fitted curve, though single readings scatter. Where a SMILES comes first, the peptide text is derived from it. [ ]: non-standard residue; d: D form. pGlu = O=C1CC[C@@H](C(=O)O)N1; Thz = O=C(O)[C@@H]1CSCN1
Assays:
[1] = qHTS profiling for inhibitors of Plasmodium falciparum proliferation (AID 504749); further: nearly all actives have a fitted effect of over 60% in size;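 on activity, negative = inhibition: 0% = DMSO vehicle and full inhibition = artemisinin control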; conditions: P. falciparum in erythrocytes, SYBR Green DNA, 72 h
How it was run: (§1)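 P. falciparum-infected erythrocytes (0.3% parasitemia, 2.5% hematocrit) incubated with compound 72 h at 37 C, 5% CO2. Parasite DNA detected by SYBR Green after lysis, overnight at room temperature; normalised to 0.29 uM artemisinin and DMSO.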

AA1029 = assay: as above; conditions: P. falciparum in erythrocytes, SYBR Green DNA, 72 h; series mostly up to 28.7 µM
How it was run: as §1

AS120 = assay: as above; conditions: P. falciparum in erythrocytes, SYBR Green DNA, 72 h; series mostly up to 28.7 µM
How it was run: as §1

ATS189 = assay: as above; conditions: P. falciparum in erythrocytes, SYBR Green DNA, 72 h; series mostly up to 28.7 µM
How it was run: as §1

ATS95 = assay: as above; conditions: P. falciparum in erythrocytes, SYBR Green DNA, 72 h; series mostly up to 28.7 µM
How it was run: as §1

CP185 = assay: as above; conditions: P. falciparum in erythrocytes, SYBR Green DNA, 72 h; series mostly up to 28.7 µM
How it was run: as §1

CP192 = assay: as above; conditions: P. falciparum in erythrocytes, SYBR Green DNA, 72 h; series mostly up to 28.7 µM
How it was run: as §1

CP194 = assay: as above; conditions: P. falciparum in erythrocytes, SYBR Green DNA, 72 h; series mostly up to 28.7 µM
How it was run: as §1

CP201 = assay: as above; conditions: P. falciparum in erythrocytes, SYBR Green DNA, 72 h; series mostly up to 28.7 µM
How it was run: as §1

CP203 = assay: as above; conditions: P. falciparum in erythrocytes, SYBR Green DNA, 72 h; series mostly up to 28.7 µM
How it was run: as §1

CP211 = assay: as above; conditions: P. falciparum in erythrocytes, SYBR Green DNA, 72 h; series mostly up to 28.7 µM
How it was run: as §1

CP215 = assay: as above; conditions: P. falciparum in erythrocytes, SYBR Green DNA, 72 h; series mostly up to 28.7 µM
How it was run: as §1

CP217 = assay: as above; conditions: P. falciparum in erythrocytes, SYBR Green DNA, 72 h; series mostly up to 28.7 µM
How it was run: as §1

CP238 = assay: as above; conditions: P. falciparum in erythrocytes, SYBR Green DNA, 72 h; series mostly up to 28.7 µM
How it was run: as §1

7G8 = assay: as above; conditions: P. falciparum in erythrocytes, SYBR Green DNA, 72 h; series mostly up to 28.7 µM
How it was run: as §1

CP191 = assay: as above; conditions: P. falciparum in erythrocytes, SYBR Green DNA, 72 h; series mostly up to 28.7 µM
How it was run: as §1

3D7 = assay: as above; conditions: P. falciparum in erythrocytes, SYBR Green DNA, 72 h; series mostly up to 28.7 µM
How it was run: as §1

C2A = assay: as above; conditions: P. falciparum in erythrocytes, SYBR Green DNA, 72 h; series mostly up to 28.7 µM
How it was run: as §1

CP237 = assay: as above; conditions: P. falciparum in erythrocytes, SYBR Green DNA, 72 h; series mostly up to 28.7 µM
How it was run: as §1

[2] = at 28.7 µM (top of the series), parasite line A
[3] = at 28.7 µM (top of the series), parasite line B
Potency means the concentration at half of the fitted maximal effect.

O=C(O)c1cc(O)c(O)c(O)c1
inactive: activity, negative = inhibition [1, 2] -23.1% | activity, negative = inhibition [1, 3] -29.8% | Potency (AA1029) | Potency (AS120) | Potency (ATS189) | Potency (ATS95) | Potency (CP185) | Potency (CP192) | Potency (CP194) | Potency (CP201) | Potency (CP203) | Potency (CP211) | Potency (CP215) | Potency (CP217) | Potency (CP238)

COC(=O)C1=C(C)NC(C)=C(C(=O)OCC(C)C)C1c1ccccc1[N+](=O)[O-] (stereo not given)
active: Potency ([1]; parasite line A) 11.2 µM | Potency ([1]; parasite line B) 10 µM | Potency (7G8) 3.16 µM | Potency (AS120) 10 µM | Potency (CP191) 12.6 µM

Cc1nc2ccccc2n1Cc1ccc(Cl)cc1
inactive: Potency (3D7) | Potency (ATS95) | Potency (C2A) | Potency (CP185) | Potency (CP192) | Potency (CP237) | Potency (CP238)
active: Potency ([1]; parasite line A) 12.6 µM

O=C1CC[C@@H](C(=O)N2CSC[C@H]2C(=O)O)N1 ([pGlu]-[Thz]-OH)
inactive: activity, negative = inhibition [1, 2] 14.8% | activity, negative = inhibition [1, 3] 2.84% | Potency (3D7) | Potency (7G8) | Potency (AA1029) | Potency (AS120) | Potency (ATS189) | Potency (ATS95) | Potency (C2A) | Potency (CP185) | Potency (CP191) | Potency (CP192) | Potency (CP194) | Potency (CP201) | Potency (CP211) | Potency (CP215) | Potency (CP217) | Potency (CP237) | Potency (CP238)

O=C(CCN1CCN(CCO)CC1)N1c2ccccc2Sc2ccc(C(F)(F)F)cc21
inactive: Potency (AA1029) | Potency (ATS95) | Potency (CP192) | Potency (CP201) | Potency (CP203) | Potency (CP215)
active: Potency ([1]; parasite line A) 14.1 µM | Potency (7G8) 7.94 µM | Potency (AS120) 14.1 µM | Potency (ATS189) 11.2 µM | Potency (CP191) 4.47 µM | Potency (CP237) 10 µM

O=C(O)c1ccccc1Nc1cccc(C(F)(F)F)c1
inactive: activity, negative = inhibition [1, 2] -6.43% | activity, negative = inhibition [1, 3] 10.3% | Potency (3D7) | Potency (7G8) | Potency (AA1029) | Potency (AS120) | Potency (ATS189) | Potency (ATS95) | Potency (C2A) | Potency (CP185) | Potency (CP194) | Potency (CP201) | Potency (CP203) | Potency (CP211) | Potency (CP215) | Potency (CP217) | Potency (CP237) | Potency (CP238)

CN1[C@@H]2CC[C@H]1CC(OC(c1ccccc1)c1ccccc1)C2 (stereo not given in full)
inactive: Potency (3D7) | Potency (C2A) | Potency (CP192)
active: Potency (7G8) 5.62 µM and 7.08 µM | Potency (AS120) 12.6 µM | Potency (ATS95) 12.6 µM | Potency (CP191) 8.91 µM | Potency (CP217) 12.6 µM

CN1[C@@H]2CC[C@H]1CC(OC(=O)C(CO)c1ccccc1)C2 (stereo not given in full)
inactive: activity, negative = inhibition [1, 2] -2.42% | Potency (3D7) | Potency (7G8) | Potency (AA1029) | Potency (AS120) | Potency (ATS189) | Potency (ATS95) | Potency (C2A) | Potency (CP185) | Potency (CP191) | Potency (CP192) | Potency (CP194) | Potency (CP201) | Potency (CP211) | Potency (CP215) | Potency (CP217) | Potency (CP237) | Potency (CP238)

Cc1cc(O)c2ccccc2c1O
active: Potency (3D7) 12.6 µM
inactive: activity, negative = inhibition [1, 2] 7.28% | activity, negative = inhibition [1, 3] -10.1% | Potency (AA1029) | Potency (AS120) | Potency (ATS189) | Potency (ATS95) | Potency (C2A) | Potency (CP185) | Potency (CP191) | Potency (CP192) | Potency (CP194) | Potency (CP201) | Potency (CP211) | Potency (CP215) | Potency (CP217) | Potency (CP237) | Potency (CP238)

CN(C)c1ccc(C(=C2C=CC(=[N+](C)C)C=C2)c2ccccc2)cc1
active: Potency ([1]; parasite line A) 11.2 µM | Potency ([1]; parasite line B) 11.2 µM | Potency (3D7) 2.24 µM | Potency (7G8) 11.2 µM | Potency (AA1029) 8.91 µM | Potency (AS120) 11.2 µM | Potency (ATS189) 7.94 µM | Potency (C2A) 12.6 µM | Potency (CP191) 7.94 µM | Potency (CP217) 11.2 µM | Potency (CP237) 8.91 µM
inactive: Potency (CP192)

CCCSc1ccc2nc(NC(=O)OC)[nH]c2c1
inactive: activity, negative = inhibition ([1]; at 12.8 µM (top of the series), parasite line A) -19.4% | activity, negative = inhibition ([1]; at 12.8 µM (top of the series), parasite line B) -12.4% | Potency (3D7) | Potency (7G8) | Potency (AA1029) | Potency (AS120) | Potency (ATS189) | Potency (ATS95) | Potency (C2A) | Potency (CP185) | Potency (CP192) | Potency (CP201) | Potency (CP211) | Potency (CP215) | Potency (CP217) | Potency (CP237) | Potency (CP238)

C[S+](CC[C@H](N)C(=O)O)C[C@H]1O[C@@H](n2cnc3c(N)ncnc32)[C@H](O)[C@@H]1O (stereo not given in full)
inactive: Potency (3D7) | Potency (7G8) | Potency (AS120) | Potency (C2A) | Potency (CP192) | Potency (CP194) | Potency (CP201) | Potency (CP203) | Potency (CP211) | Potency (CP215) | Potency (CP237)

CCCCC[C@H](O)/C=C/[C@@H]1[C@@H](C/C=C\CCCC(=O)O)[C@@H](O)C[C@H]1O
inactive: activity, negative = inhibition [1, 2] 7.31% | activity, negative = inhibition [1, 3] 11% | Potency (3D7) | Potency (AA1029) | Potency (AS120) | Potency (ATS189) | Potency (ATS95) | Potency (C2A) | Potency (CP185) | Potency (CP191) | Potency (CP192) | Potency (CP194) | Potency (CP201) | Potency (CP203) | Potency (CP211) | Potency (CP215) | Potency (CP217) | Potency (CP237) | Potency (CP238)

From PubChem BioAssay (NCATS)
